# Results as given in the supplement of paper PMC11172423.
# A number with no mark means an inactive call.
# Assays:
# [1] = tested on: Falciformispora senegalensis CBS197.79; experiment: growth relative to untreated control; higher = less inhibition, active = 20 or less
# Procedure, shortened: (§1)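 For each test, a hyphal fragment suspension of M. mycetomatis MM55 or F. senegalensis CBS197.79 was prepared in colourless RPMI 1640 with L-glutamine and MOPS at 68–72% transmission at 660 nm. Exposure to compound at 100 or 25 µM ran for 7 days at 37 °C in 96-well plates, followed by viability reading with MTS (2 h, 490 nm) or resazurin (600 nm). Growth corresponds to metabolic activity relative to the untreated growth control after correction of both with a blank of medium and dye.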
# [2] = tested on: Madurella mycetomatis MM55; experiment: as above
# Procedure, shortened: as §1
SMILES,growth ([1]; 25 µM),growth ([1]; 100 µM),growth ([2]; 25 µM) [%],growth ([2]; 100 µM) [%]
O=C1C=C(N(Cc2ccc(Cl)nc2)CC(F)F)CO1,96.7%,89.3%,–,–
FC(F)(F)c1cc(Cl)cc(Nc2nc3cnc(OC4CCC4)cc3n2[C@@H]2CCNC2)c1,99.8%,108%,–,–
CC(C)(C#N)NC(=O)c1cc(Cl)cc(Cl)c1NC(=O)c1cc(Cl)nn1-c1ncccc1Cl,94.4%,94.6%,–,–
COP(=S)(OC)Oc1nc(Cl)c(Cl)cc1Cl,91.7%,93.4%,–,–
CC[C@@H]1CCC[C@H](O[C@H]2CC[C@H](N(C)C)[C@@H](C)O2)[C@@H](C)C(=O)C2=C[C@@H]3[C@@H](C=C(C)[C@@H]4C[C@@H](O[C@@H]5O[C@@H](C)[C@H](OC)[C@@H](OC)[C@H]5OC)C[C@@H]34)[C@@H]2CC(=O)O1.CC[C@@H]1CCC[C@H](O[C@H]2CC[C@H](N(C)C)[C@@H](C)O2)[C@@H](C)C(=O)C2=C[C@@H]3[C@@H](C=C[C@@H]4C[C@@H](O[C@@H]5O[C@@H](C)[C@H](OC)[C@@H](OC)[C@H]5OC)C[C@@H]34)[C@@H]2CC(=O)O1,78.1%,93.3%,–,–
CN1CCN(C(=O)O[C@H]2c3nccnc3C(=O)N2c2ccc(Cl)cn2)CC1,106%,102%,–,–
CN/C(=N/CC1CCOC1)N[N+](=O)[O-] (configuration not stated),91.8%,92.9%,–,–
COP(=S)(OC)Oc1ccc(Sc2ccc(OP(=S)(OC)OC)cc2)cc1,93.4%,92.8%,–,–
Cc1sc2c(c1C)C(c1ccc(Cl)cc1)=N[C@@H](CC(=O)OC(C)(C)C)c1nnc(C)n1-2,101%,97.4%,–,–
CCOC(=O)CC(SP(=S)(OC)OC)C(=O)OCC (configuration not stated),98.4%,95.2%,–,–
ClC1=C(Cl)[C@@]2(Cl)[C@H]3C[C@@H](Cl)[C@H](Cl)[C@H]3[C@@]1(Cl)C2(Cl)Cl,64.8%,78.3%,–,–
COC(=O)N(C(=O)N1CO[C@@]2(C(=O)OC)Cc3cc(Cl)ccc3C2=N1)c1ccc(OC(F)(F)F)cc1,100%,96.3%,–,–
CNC(=O)Oc1cccc2c1OC(C)(C)O2,86.8%,96%,–,–
CC(C)=CC1C(C(=O)OCN2C(=O)C3=C(CCCC3)C2=O)C1(C)C (configuration not stated),93.7%,100%,–,–
CC1(C)C(/C=C(\Cl)c2ccc(Cl)cc2)C1C(=O)OC(C#N)c1ccc(F)c(Oc2ccccc2)c1 (configuration not stated),74.8%,93.3%,–,–
CC1(Nc2ncc3nc(Nc4cc(Cl)cc(C(F)(F)F)c4)n(C4CCNC4)c3n2)CC1 (configuration not stated),83.5%,52.1%,–,–
N#Cc1nn(-c2c(Cl)cc(C(F)(F)F)cc2Cl)c(NCc2ccccn2)c1SC(F)F,85.6%,101%,–,–
N#Cc1nn(-c2c(Cl)cc(C(F)(F)F)cc2Cl)c(N)c1S(=O)C(F)(F)F (configuration not stated),92.1%,88.4%,–,–
CN(C)[C@@H]1C(=O)C(C(N)=O)=C(O)[C@@]2(O)C(O)=C3C(=O)c4c(O)cccc4[C@@](C)(O)[C@H]3C[C@@H]12,99.7%,94.1%,–,–
CN1COCN(Cc2cnc(Cl)s2)/C1=N/[N+](=O)[O-],93%,86.8%,–,–
C=C(C)[C@H]1Cc2c(ccc3c2O[C@@H]2COc4cc(OC)c(OC)cc4[C@@H]2C3=O)O1,90.6%,102%,–,–
COc1ccc(C[C@H]2NC[C@H](O)[C@H]2OC(C)=O)cc1,5.78% (active),14.4% (active),–,–
CN(c1cc(NC(=O)c2ccc(F)cc2)ccn1)C1CCN(Cc2cccc(F)c2)CC1,66%,30.2%,–,–
CC1(C)CNC(=NN=C(C=Cc2ccc(C(F)(F)F)cc2)C=Cc2ccc(C(F)(F)F)cc2)NC1,88.7%,107%,–,–
COc1ccc(CCN2CCC(Nc3nc4ccccc4n3Cc3ccc(F)cc3)CC2)cc1,12.9% (active),15% (active),–,–
O=C(NC(=O)c1ccccc1Cl)Nc1ccc(OC(F)(F)F)cc1,84.1%,76.1%,–,–
CNC(=O)Oc1cccc2ccccc12,99.6%,108%,–,–
CC1(C)C(C=C(Cl)Cl)C1C(=O)OC(C#N)c1ccc(F)c(Oc2ccccc2)c1 (configuration not stated),94%,73.5%,–,–

SMILES,growth ([1]; 25 µM),growth ([1]; 100 µM),growth ([2]; 25 µM) [%],growth ([2]; 100 µM) [%]
CC(C)=CC1C(C(=O)OC(C#N)c2cccc(Oc3ccccc3)c2)C1(C)C (configuration not stated),78.2%,101%,–,–
Clc1ccc(C(OCCN2CCCCC2)c2ccccc2)cc1 (configuration not stated),100%,13.2% (active),–,–
CCS(=O)c1c(C#N)nn(-c2c(Cl)cc(C(F)(F)F)cc2Cl)c1N (configuration not stated),82.1%,83.7%,–,–
CNCCn1c(Nc2cc(Cl)cc(C(F)(F)F)c2)nc2cnc(NC3CC(F)(F)C3)cc21,69%,26.2%,–,–
CC[C@H](C)[C@H]1O[C@]2(C=C[C@@H]1C)C[C@@H]1C[C@@H](C/C=C(\C)[C@@H](O[C@H]3C[C@H](OC)[C@@H](O[C@H]4C[C@H](OC)[C@@H](O)[C@H](C)O4)[C@H](C)O3)[C@@H](C)/C=C/C=C3\CO[C@@H]4[C@H](O)C(C)=C[C@@H](C(=O)O1)[C@]34O)O2.CO[C@H]1C[C@H](O[C@H]2[C@H](C)O[C@@H](O[C@@H]3/C(C)=C/C[C@@H]4C[C@@H](C[C@]5(C=C[C@H](C)[C@@H](C(C)C)O5)O4)OC(=O)[C@@H]4C=C(C)[C@@H](O)[C@H]5OC/C(=C\C=C\[C@@H]3C)[C@]54O)C[C@@H]2OC)O[C@@H](C)[C@@H]1O,92.5%,90%,–,–
C[C@@H]1O[C@@H](O[C@@H]2C=C3CC[C@@H]4[C@H](CC[C@]5(C)[C@@H](c6ccc(=O)oc6)CC[C@]45O)[C@@]3(C)CC2)[C@H](O)[C@H](O)[C@H]1O,99.3%,104%,–,–
Cc1cc(C2=NOC(c3cc(Cl)cc(Cl)c3)(C(F)(F)F)C2)ccc1C(=O)NCC(=O)NCC(F)(F)F (configuration not stated),92.4%,103%,–,–
CN(C)CCn1c(Nc2cc(Cl)cc(C(F)(F)F)c2)nc2cnc(NC3CCC3)cc21,102%,104%,–,–
CNC(=O)c1cc(C#N)cc(C)c1NC(=O)c1cc(Br)nn1-c1ncccc1Cl,89.6%,103%,–,–
CN/C(=N\[N+](=O)[O-])NCc1cnc(Cl)s1,90.6%,85.7%,–,–
CC[C@H]1CN2CCc3cc(OC)c(OC)cc3[C@@H]2C[C@@H]1C[C@H]1NCCc2cc(OC)c(OC)cc21,100%,18.3% (active),–,–
COC(C)(C)CCCC(C)C/C=C/C(C)=C/C(=O)OC(C)C (configuration not stated),89.3%,97.8%,47.7,105
CC(C)Nc1cc2c(cn1)nc(Nc1cc(Cl)cc(C(F)(F)F)c1)n2C1CCNC1 (configuration not stated),66.7%,28.6%,–,–
CC(C)(C)Nc1cc2c(cn1)nc(Nc1cc(Cl)cc(C(F)(F)F)c1)n2C1CCNC1 (configuration not stated),15.1% (active),14.1% (active),–,–
C[C@@H]1C[C@@H]([C@H](O)CC2CC(=O)NC(=O)C2)C(=O)[C@@H](C)C1,101%,101%,–,–
COc1ccc(Cc2nccc3cc(OC)c(OC)cc23)cc1OC,110%,104%,–,–
CC(COc1ccc(Oc2ccccc2)cc1)Oc1ccccn1 (configuration not stated),88.9%,75.6%,50.7,46.3
COc1cc(/C=N/c2c(SC(F)(F)F)c(C#N)nn2-c2c(Cl)cc(C(F)(F)F)cc2Cl)ccc1O,84.8%,90.9%,21,53.9
CC(c1ccc(C(F)(F)F)nc1)S(C)(=O)=NC#N (configuration not stated),91.2%,90.7%,–,–
CN(C)CCn1c(Nc2cc(Cl)cc(C(F)(F)F)c2)nc2cnc(NC3CCCC3)cc21,94.1%,105%,–,–
CN1C(=O)C(C(=O)Nc2ccc(Cl)c(Cl)c2)C(=O)N(C)C1=O,83.2%,84.5%,–,–
O=C(NC(=O)c1c(F)cccc1F)Nc1ccc(Cl)cc1,92.8%,84.5%,99.6,81
NCCc1cn(S(=O)(=O)c2c(Cl)nc3sccn23)c2ccccc12,13.2% (active),11.5% (active),–,–
CN1C2CCC1CC(C#N)C2 (configuration not stated),92.1%,85.8%,85.6,117
O=[N+]([O-])/N=C1\NCCN1Cc1ccc(Cl)nc1,90.2%,86.5%,–,–
CCC(CC)c1cccc(OC(=O)NC)c1.CCCC(C)c1cccc(OC(=O)NC)c1,98.4%,81.9%,96.3,147
CC[C@@H](C(=O)[C@@H](C)[C@@H](O)[C@H](C)[C@@H]1O[C@@H]([C@@H](CC)C(=O)O)CC[C@@H]1C)[C@H]1O[C@]2(C=C[C@@H](O)[C@]3(CC[C@@](C)([C@H]4CC[C@](O)(CC)[C@H](C)O4)O3)O2)[C@H](C)C[C@@H]1C,102%,102%,–,–
